According to PubChem BioAssay AID1224855 (National Center for Advancing Translational Sciences (NCATS), 2016):
Records with an inconclusive call do not appear. The source made the active and inactive calls. The call rests on the fitted dose curve; in most records, active means well fitted inhibition curve with a large enough effect; inconclusive means small, poorly fitted or top-dose-only effect; inactive means no such curve, though single readings can be large or run the other way.

Assay: Confirmation assay for measurement of the activity of small molecule inhibitors on Zika virus induced Caspase-3 activity in human iPSC derived neural progenitor cells (hNPCs)
Conditions: hNPC ZIKV-induced caspase-3/7, Caspase-Glo luminescence, 6 h; series mostly up to 46.1 µM
Summary of the method: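 hNPCs, 350 cells/well, cultured 16-20 h; cpd 1 h pre-incubation; ZIKV 2 FFU/cell, 6 h, 37 C/5% CO2; Caspase-Glo 3/7, 30 min RT; luminescence; normalized vs uninfected/infected controls.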

| Compound | Potency |
| --- | --- |
| Cc1ccc(O)c(N=Nc2ccccc2)n1 | 1.23 µM (active) |
| Oc1cc(O)cc(/C=C/c2ccc(O)c(O)c2)c1 | 4.89 µM (active) |
| Cc1cc(O)c2c(c1)C(=O)c1cc(O)cc(O)c1C2=O | 1.95 µM (active) |
| CCCS(=O)c1ccc2nc(NC(=O)OC)[nH]c2c1 (stereo unspecified) | 8.69 µM (active) |
| Oc1ccc(/C=C/c2cc(O)cc(O)c2)cc1 | 6.15 µM (active) |
| O=C(O)[C@@H](c1ccc(OCc2ccc3ccccc3n2)cc1)C1CCCC1 | 6.9 µM (active) |
| O=S(=O)(O)CCSSCCS(=O)(=O)O | inactive |
| CC1(C)Cc2c(sc(NC(=S)NC(=O)c3ccccc3)c2C(=O)O)CO1 | inactive |
| COc1cc2nc(-c3ccc(N4CCN(C)CC4)cc3)nc(NCCN3CCOCC3)c2cc1OC | inactive |
| COc1ccc(-c2coc3cc(O)ccc3c2=O)cc1 | 8.69 µM (active) |
| CCCC(=O)OC[C@@H](OC(=O)CCC)[C@@H](OC(=O)CCC)[C@H](Cn1c2nc(=O)[nH]c(=O)c-2nc2cc(C)c(C)cc21)OC(=O)CCC | inactive |
| COc1ccc(C=CC(=O)Nc2ccccc2C(=O)O)cc1OC | 17.3 µM (active) |
| CC1=C(CO)C(=O)O[C@@H]([C@@H](C)[C@H]2CC[C@H]3[C@@H]4C[C@H]5O[C@]56[C@@H](O)C=CC(=O)[C@]6(C)[C@@H]4CC[C@]23C)C1 | inactive |
| O=C(Oc1ccccc1)c1cccc(C(=O)Oc2ccccc2)c1 | 3.98 µM (active) |
| O=C1c2ccccc2-[n+]2ccc3c([nH]c4ccccc43)c21 | 9.75 µM (active) |
| COc1ccnc2c1CCCCC2S(=O)c1nc2ccccc2[nH]1 (stereo unspecified) | inactive |
